Compounds with a hit are over-represented: about 3.4% of the library has one in this group of screens.
TEAD-YAP inh = TEAD-YAP interaction inhibition. inhibition, % at 9.12 µM. 1.4% of 640,000 active. HEK-TIYL cells, TEAD-Gal4/YAP UAS-luciferase luminescence. AID 1259422; in the data active means inhibition above about 32%
FBW7 activator = activators of human E3 ligase FBW7 | AlphaScreen FBW7–phospho-cyclin E peptide binding, activator screen | 0.13% of 650,000 active | normalized activity (activation), % at 26.1 µM | Q969H0; in the data active means normalized activity above about 1.9%;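 further: purified mutant Fbw7 with reduced substrate affinity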
Target sequence (Q969H0 whole entry, looked up): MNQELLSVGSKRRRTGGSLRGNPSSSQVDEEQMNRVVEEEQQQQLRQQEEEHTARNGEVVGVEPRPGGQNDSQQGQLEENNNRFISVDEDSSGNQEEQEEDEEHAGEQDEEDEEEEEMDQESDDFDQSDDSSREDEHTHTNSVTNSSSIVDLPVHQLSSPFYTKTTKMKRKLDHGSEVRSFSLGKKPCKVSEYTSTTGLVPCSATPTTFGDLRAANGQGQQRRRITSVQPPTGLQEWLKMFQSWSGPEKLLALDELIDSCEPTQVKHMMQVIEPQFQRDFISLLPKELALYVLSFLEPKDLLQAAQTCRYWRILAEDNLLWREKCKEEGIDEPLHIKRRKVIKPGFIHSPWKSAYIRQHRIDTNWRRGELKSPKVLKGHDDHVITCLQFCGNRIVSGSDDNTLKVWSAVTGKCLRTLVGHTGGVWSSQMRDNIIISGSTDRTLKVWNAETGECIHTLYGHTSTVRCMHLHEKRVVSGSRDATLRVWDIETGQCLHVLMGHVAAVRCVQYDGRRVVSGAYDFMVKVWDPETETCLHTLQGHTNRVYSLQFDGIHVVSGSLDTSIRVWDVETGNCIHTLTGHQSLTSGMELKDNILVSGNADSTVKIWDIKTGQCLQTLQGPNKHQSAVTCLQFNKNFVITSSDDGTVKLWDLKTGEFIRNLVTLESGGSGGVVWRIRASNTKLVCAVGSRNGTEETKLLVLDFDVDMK
MITF inh = inhibitors of human MITF; O75030; AlphaScreen MITF homodimerization, bead proximity signal; inhibition, % at 2.6 µM; 0.91% of 650,000 active; in the data active means inhibition above about 50%
GPR151 ag = activates the human receptor GPR151; 1% of 650,000 active; AID 1508602; Q8TDV0; PathHunter beta-arrestin GPR151 cells, luminescence; activation, % at 11.2 µM; in the data active means activation above about 4.9%
Large screens that a line does not name were inactive.

CC(C)(C)c1ccc(C(=O)Nc2ccc(C(=O)Nc3cccc4ccccc34)cc2)cc1	none
c1ccc(-n2cnc3c(NCc4nc5ccccc5[nH]4)nc(Nc4cccnc4)nc32)cc1	TEAD-YAP inh 73
Cc1ccccc1-c1nc2cc(NC(=S)NC(=O)c3cccs3)ccc2o1	none
O=C(CNc1n[nH]c(=S)[nH]c1=O)OCc1ccccc1	none
CCOC(=O)c1c(N)sc(C(=O)Nc2cccc(OC)c2)c1C	TEAD-YAP inh 51.6
CCCOc1ccc(S(=O)(=O)NCc2ccncc2)c2ccccc12	TEAD-YAP inh 32
Cc1cc(NC(=O)Nc2nnc(N3CCCC(C)C3)s2)ccc1Br (configuration not stated)	none
CCOC(=O)N1CCN(c2nnnn2-c2ccccc2)CC1	none
CC1CCCC(C)N1CCNc1nc2ccccc2c2nc(-c3cccnc3)nn12 (configuration not stated)	TEAD-YAP inh 80.7
CS(=O)(=O)Cc1cccc(-c2ccnc(Nc3ccc(-n4ccnn4)cc3)n2)c1	TEAD-YAP inh 41.2
O=C(c1ccc(Cl)cc1)c1cc([N+](=O)[O-])ccc1N1CCOCC1	TEAD-YAP inh 53
CC(=O)Oc1cccc2ccc(/C=C/c3ccc4c(c3)OCO4)nc12	TEAD-YAP inh 78
NC(=O)c1ccc(Nc2ncc(Cl)c(-c3ccccc3)n2)cc1	FBW7 activator 2.6
Cc1cccc(C)c1OC(=O)c1ccco1	none
O=C(O)c1cc(Br)cc2c1N[C@@H](c1ccc(F)cc1)[C@H]1CC=C[C@@H]21	MITF inh 79
CC1=C(C(=O)Nc2ccccc2C)C(c2cccc(Br)c2)NC(=O)N1 (configuration not stated)	none
Cc1cc(C)c[n+](C(C)C(=O)c2ccc(-c3ccccc3)cc2)c1 (configuration not stated)	TEAD-YAP inh 72
COc1cccc(-c2nc(-c3ccccc3OC)[nH]c2-c2cccc(OC)c2)c1	none
CCOC(=O)C1=C(C)Nc2nc(SC)nn2C1c1ccc(OC)cc1 (configuration not stated)	none
Cc1cccc(N=c2oc3ccccc3cc2-c2nc3ccccc3[nH]2)c1	TEAD-YAP inh 46.5
O=C(Nc1nnc(CCSc2ccc(Br)cc2)s1)c1ccc(F)cc1	none
Cc1ccccc1CCNCc1c(C(=O)O)n(Cc2ccc(F)cc2)c2ccccc12	none
COc1cccc(/C=N/NC(=S)Nc2cccc(C(=O)O)c2)c1O	TEAD-YAP inh 61, MITF inh 112
Oc1ccc(CCNc2ncnc3nc(N4CCN(c5ccccn5)CC4)[nH]c23)cc1	TEAD-YAP inh 39
C=CCc1cc(OC)ccc1OCCCNCCN	none
COc1cccc(NC(=O)c2cnc(N3CCN(c4ncccn4)CC3)c3ccccc23)c1	none
Cc1noc(C)c1-c1nc(NCCCN2CCCC2=O)c2ncn(-c3ccsc3)c2n1	TEAD-YAP inh 59
CCOc1ccccc1N1CCN(c2nnnn2-c2ccccc2)CC1	TEAD-YAP inh 42
CCOC(=O)CSc1nc2c(c(=O)n1-c1ccc(OC)cc1)C1(CCCC1)Cc1ccccc1-2	none
NC(=O)c1c(Cl)nsc1Cl	TEAD-YAP inh 65.3
Cc1ccc(-c2csc(/C(C#N)=C\Nc3ccc(S(N)(=O)=O)cc3)n2)cc1	FBW7 activator 2.7
COc1cc2nc(C)n(C(=S)S)c2cc1OC	TEAD-YAP inh 55.5
Oc1c(CN2CCN(c3cccc(C(F)(F)F)c3)CC2)cc(Br)c2cccnc12	TEAD-YAP inh 37
Cc1c(C(=O)OCC2CCCO2)[nH]c2c1C(=O)CC(c1ccco1)C2 (configuration not stated)	TEAD-YAP inh 52
COc1cccc(C(=O)/C=C\Nc2ccc(C)cc2)c1	TEAD-YAP inh 59
Cc1sc2ncnc(Nc3ccc(Cl)cc3)c2c1C	none
CCOC(=O)c1ccoc1CN1CCN(c2cccc(C)c2C)CC1	none
O=C(COc1ccc(Br)cc1Cl)Nc1ncn[nH]1	TEAD-YAP inh 46
CN(C)c1ccc(-c2nc3ccccc3n2C)cc1	TEAD-YAP inh 93
O=S(=O)(c1ccccc1)n1c(SCc2ccc(Cl)cc2)nc2ccccc21	none
COc1cc([N+](=O)[O-])cc(/C=N/NC(=O)c2cc(C)[nH]n2)c1O	MITF inh 59.0
COC(=O)c1ccccc1C(=O)N1CCN(c2nc3ccc(SC)cc3s2)CC1	TEAD-YAP inh 46.9
COC(=O)c1ccccc1NC(=O)COc1ccc(Br)cc1Cl	none
N#Cc1ccsc1NC(=O)/C=C/c1ccccc1	TEAD-YAP inh 64
COC(=O)c1nn(-c2ccc(F)c(Cl)c2)cc1O	none
Cc1cccc(C(=O)N2CCN3C(=O)[C@@H]4C[C@@H](O)CN4C(=O)[C@H]3C2)c1	none
Cc1c(CNCc2ccccc2)c(C(=O)O)c(C)n1Cc1cccc(Cl)c1	none
Cc1ccc2nc(-c3ccc(NC(=O)c4ccccc4C(=O)O)cc3)sc2c1	TEAD-YAP inh 83.2
CC(C)C[C@H]1NC(=O)[C@@H]2C[C@H](NC(=O)c3cc(C(C)(C)C)nn3C)CN2C1=O	none
N#CC1=C(N)Oc2cc3ccccc3cc2C1c1cccs1 (configuration not stated)	TEAD-YAP inh 44.0
CCCNc1cc(N2CCCC2CO)ncn1 (configuration not stated)	none
COc1ccc(Nc2nccc(-c3cncc(N4CCOCC4)c3)n2)cc1	TEAD-YAP inh 61
CCC1CCC2(CC1)SCC(=O)N2c1ccccc1 (configuration not stated)	none
CCCNC(=O)c1cc(S(=O)(=O)N2CCc3ccccc32)cn1C	TEAD-YAP inh 32.2
c1ccc(Nc2nc(N3CCC(N4CCOCC4)CC3)nc3c2ncn3-c2ccsc2)cc1	TEAD-YAP inh 33
O=C(N[C@@H]1c2ccccc2C2(CCN(C(=O)CN3CCOC3=O)CC2)[C@H]1O)c1ccccc1	none
Cc1nn(C)c(C)c1NS(=O)(=O)c1ccc(C(C)(C)C)cc1	TEAD-YAP inh 55.0
Cc1ccc(Nc2nc(N3CCCC3)nc(N3CCCC3)n2)cc1	none
Cc1cccc(C)c1NC(=O)c1ccc(N2CCOCC2)c([N+](=O)[O-])c1	none
O=C(O)CCCCN1C(=O)CSC1=S	TEAD-YAP inh 38
CC(=O)N(C1=C(N2CCCCC2)C(=O)c2ccccc2C1=O)c1ccc(C)cc1	none
Cc1ccc(-c2nc(-c3ccccn3)no2)c(Cl)c1	TEAD-YAP inh 98.3
CC(C)NCCOc1ccc(Cl)cc1Br	none
Oc1c(CN2CCN(c3cccc(C(F)(F)F)c3)CC2)cc(Cl)c2cccnc12	none
CC(C)(C)c1ccc(C(=O)NC(=S)Nc2ccc(S(N)(=O)=O)cc2)cc1	none
O=C(CCCl)Nc1ncc(Cc2ccccc2)s1	none
Nc1cccc(-c2cnc3ccc(NC4CCOCC4)nn23)c1	none
O=S(=O)(NCCOc1cc(N2CCCC2)ncn1)c1ccc2c(c1)CCCC2	none
COC(=O)c1ccc(OC(=O)c2ccc(F)cc2)c(C(=O)OC)c1	none
CC(=O)Nc1ccc(Nc2ccnc(Nc3nccc4ccccc34)n2)cc1	TEAD-YAP inh 48
CNC(=O)Cn1nc(-c2ccc(C)cc2)c2ccccc2c1=O	none
O=C(CCC1CCCN(C(=O)C2=CCCC2)C1)NCc1ccc(F)c(F)c1 (configuration not stated)	none
O=C(C(=O)N1CCN(C(=O)c2ccco2)CC1)c1c(-c2ccccc2)cc2ccccn12	TEAD-YAP inh 42

High-throughput results from PubChem BioAssay.
